# Pf Dd2 growth: blocks in vitro growth of P. falciparum Dd2; P. falciparum Dd2 growth, SYBR Green, 72 h; Potency, µM (doses to about 28.9 µM), without a hit: at the top dose activity, negative = inhibition, actives largely listed as inhibitors; hit rate 4.3% among 120,000; AID 1347417; active = well fitted inhibition curve with a large enough effect;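 note: plate controls were DMSO vehicle for no effect and reference drug for full effect; nearly all actives have a fitted effect of over 65% in size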
#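 Readout: SYBR Green fluorescence, 485 nm excitation, 535 nm emission, after ~16 h lysis at 37C. Before that, Dd2-infected red cells (2.5% hematocrit) grew 72 h with compound, 29 uM top final concentration.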
# The depositor's hits bear a star; i = inactive; [ ] = remark or other dose. This excerpt belongs to a sample that is enriched for hits. Potency is the fitted concentration of half-maximal effect.
SMILES,Pf Dd2 growth
COCC1CN(S(=O)(=O)c2cccs2)CC12CCNCC2 (stereo not given),30%
Cc1c(C(=O)OC2CCCC2)[nH]c2c1C(=O)CC(c1ccc(C(C)(C)C)cc1)C2 (stereo not given),-18%
Cc1cccc(C(=O)Nc2ccc(-c3nnc4n3CCCC4)cc2)c1,-10%
CCOc1ccccc1C(=O)N1CCCN(C(=O)C2CC2)c2ccccc21,i
CCOC(=O)c1noc2ncnc(Nc3cccc(C(F)(F)F)c3)c12,77%
O=C1CCN(C(=O)C2(c3ccccc3)CC2)CCCCCCN1,-23%
CCn1nccc1C(=O)N1C[C@@H]2CCCN3CCC[C@@H]([C@H]23)[C@H]1CCCC(=O)NCC1CC1,-19%
Cc1cccc(-n2c(=O)c3c(cc(C)n3C)n(CC(=O)N(C)c3ccccc3)c2=O)c1,i
CC(=O)N1Cc2ccccc2CC2(CCCN2CC2CCCC2)C1 (stereo not given),10µM*
Cc1ccc(Cn2c(CO)cnc2SCc2ccc(F)cc2)cc1,-20%
COc1ccc(-c2cc(N3CCCN(C(=O)c4ccc(OC)cc4OC)CC3)n[nH]2)cc1,i
Cc1cc(N2CCCCC2)nc2ccc(NC(=O)CCC(=O)N3CCN(c4ccccc4)CC3)cc12,-26%
Cc1ccc(S(=O)(=O)N2CCCC(Cn3c(C)nc4cccnc43)C2)cc1F (stereo not given),i
CCC(=O)N1CCc2c(C(=O)Nc3ccc(OC)c(OC)c3)cccc21,-11%
CC(=O)N1C[C@@H]2CCCN3CCC[C@@H]([C@H]23)[C@H]1CCCC(=O)NC(C)C,i
CCOC(=O)c1c(C)[nH]c(C)c1S(=O)(=O)N1CCCC(C(=O)N2CCN(c3cc(C)ccc3C)CC2)C1 (stereo not given),1.3µM*
Cc1noc(C)c1CC(=O)NC1CCCc2c1[nH]c1c(Cl)cccc21 (stereo not given),7.9µM*
Cc1cc(O)c(CN2CCN(c3ccc(F)cc3)CC2)c2oc(=O)cc(C)c12,11µM*
O=C(N[C@H]1CCN2C(=O)c3ccc(Cl)cc3NC(=O)[C@H]12)c1cccs1,-18%[44.1 µM]
COCC(=O)N1CCN2C(=O)N(Cc3ccccc3)C(=O)[C@H]2C1,0%[44.1 µM]
COc1ccc(NC(=O)c2ccc3c(c2)OCCN(CCC(F)(F)F)C3)c(F)c1,-23%[44.1 µM]
Cn1ncc(N2CCC(NC(=O)CC3CCCCC3)CC2)cc1=O,27%
CCS[C@H]1CCN2C(=O)c3cc(-c4ccccc4)ccc3NC(=O)[C@H]12,11µM*
CCOC(=O)c1sc(N2C(=O)c3oc4ccc(F)cc4c(=O)c3C2c2cccc(OC)c2)nc1C (stereo not given),-32%
Cc1ccc(CCNC(=O)C(C)n2nc(C)c3c(C)n(-c4ccc(C)cc4)nc3c2=O)cc1 (stereo not given),i
SMILES,Pf Dd2 growth
O=C(NCc1cccc(F)c1)c1ccc2nccn2c1,-12%[44.1 µM]
CCOc1ccc(C(=O)N2CCC3(CC2)CC(O)CCO3)cc1 (stereo not given),-8%
COC(=O)CNC(=O)N1CC(c2nnc(-c3ccncc3)o2)C2(CCOCC2)C1 (stereo not given),24%
CC1=C[C@@H](CO)[C@H](C(C)C)C[C@H]1Cc1nnc(Cc2c[nH]c3ccccc23)o1,i
COc1ccccc1CN(Cc1ccccc1OC)C[C@@H]1C=C(C)[C@H](Cc2nc3c(C)cccc3[nH]2)C[C@H]1C(C)C,-8%
CCOC(=O)N1CCN(C2CCCN(Cc3cc(C)ccc3-n3cccn3)C2)CC1 (stereo not given),10µM*
CCCN1C(=O)c2[nH]nc(-c3ccc(F)cc3)c2C1c1ccc(O)c(OCC)c1 (stereo not given),i
Cc1ccc(Cl)cc1N1CCN(S(=O)(=O)c2ccc3[nH]c4c(c3c2)CCCC4)CC1,-25%
O=C1NCc2ccccc2CC12CCN(Cc1ccsc1)C2 (stereo not given),-1%
O=C([C@@H]1C[C@H](Oc2cccnc2)CN1C(=O)c1ccc2ccccc2n1)N1CCOCC1,i
O=C1CC2(CCN(C(=O)C3(c4ccc(F)cc4)CCOCC3)C2)C(=O)N1 (stereo not given),-21%
C=CCN1CC(C(=O)N2CCN(Cc3ccccc3C#N)CC2)CC1=O (stereo not given),-2%
O=C(c1ccc(Cn2ccnc2)o1)N1CCC2(CC1)NCCc1c2[nH]c2ccccc12,13µM*
COc1ccc(C(=O)N[C@H]2CO[C@H]3[C@@H]2OC[C@H]3OCC(N)=O)cc1,-4%[44.1 µM]
CCc1ccccc1NC(=O)CN1C(=O)NC2(CCC(C)CC2)C1=O (stereo not given),i
Cc1cccc(-c2nocc2CCC(=O)NCc2cccs2)c1,i
COc1ccc(CN2CCc3nc(C(C)C)nc(-c4ccc(O)cc4)c3CC2)cc1,2.2µM*
COc1ccc(S(=O)(=O)N2CCC3(CC2)CC(OC)CCO3)cc1 (stereo not given),12%
Cc1oc2ncnc(N3CCCCC3)c2c1C(=O)Nc1cccc(F)c1,i
O=C(COc1ccccc1)N1CC(F)(F)C[C@H]1c1nnc(C2CC2)o1,25%
Cc1ccc(-c2nc3c(cnn3-c3ccccc3)c(=O)n2-c2cccc(Cl)c2)cc1,-7%
O=C1Cc2c(-c3ccsc3)n[nH]c2CN1Cc1ccccc1,5.6µM*
COc1cccc(S(=O)(=O)N2CCN(C3CCN(C)C3=O)CC2)c1 (stereo not given),17%
Cc1cccc(NC(=O)Nc2ccc(C)n(CC(=O)NCCC(C)C)c2=O)c1,-9%
CCOC(=O)C1(Cc2ccccc2C(F)(F)F)CCN(C(C)Cc2cccc(C)n2)CC1 (stereo not given),13µM*

# Source: PubChem
